Measured values as given in the OligoGym collection.
Further: reference of the scale not given here.

Each sequence was assayed against SQRDL (assay: pooled miR-30 sensor sort-seq; sequence = guide strand). Details: shRNA.
For ATAATTACAGAAATTGTCCTAT, the sensor-assay potency score (higher = more potent) was 0.475.
AATCTTCTCATAGTCCAGCTGG was tested, and the sensor-assay potency score (higher = more potent) was -0.573.
For TTTCATATGAAATCACTTGGGT, the sensor-assay potency score (higher = more potent) was 0.204.
With TTGTCCTATCAAGTATTCCTGA the sensor-assay potency score (higher = more potent) was -0.574.
TTTAATCTTCTCATAGTCCAGC showed a sensor-assay potency score (higher = more potent) of 0.0208.
With TTTCTTGTAGTTAACAGTGAGG the sensor-assay potency score (higher = more potent) was -0.847.
Work on TTTGGCACCAGCACCCACCAGT yielded a sensor-assay potency score (higher = more potent) of -0.354.
For TTCTTTATCCACATCCACCCAA, the sensor-assay potency score (higher = more potent) was -0.645.
Sequence TAACTGAATAATTCGACCCTAT has a sensor-assay potency score (higher = more potent) of -0.071.
With TTGGTCACCATTACCCATCAAG the sensor-assay potency score (higher = more potent) was -1.14.
With TTAACTGAATAATTCGACCCTA the sensor-assay potency score (higher = more potent) was 0.0839.

What follows are sequences tested against SRCAP in the same assay as above. Details: shRNA.
TAGACCTTCATTATACTCTTGG gave a sensor-assay potency score (higher = more potent) of 0.352.
In the case of TTTATCTCCAACACCTGAGGGG, the sensor-assay potency score (higher = more potent) is reported as 0.481.
With TTCCACTTGCTCTTCTGCCTGT the sensor-assay potency score (higher = more potent) was 0.497.
Sequence TTAATGACAATGTCTGAGTTGG has a sensor-assay potency score (higher = more potent) of 0.105.
In the case of TTGTTCTTCAACTTCAATCGTT, the sensor-assay potency score (higher = more potent) is reported as 0.0088.
In the case of TTGCTTGAATTGCACCACCTTC, the sensor-assay potency score (higher = more potent) is reported as -1.29.
TTCACCACCACCACTGTCCGGC gave a sensor-assay potency score (higher = more potent) of 0.285.
TATAGTATCCTCTTCATCCTCC gave a sensor-assay potency score (higher = more potent) of 0.687.
TAGAGGACACAGGACTAGCAAG was tested, and the sensor-assay potency score (higher = more potent) was -1.62.
For TGTTCTTCAACTTCAATCGTTT, the sensor-assay potency score (higher = more potent) was -0.243.
AACTCTAGTAGATCCATCCAGG showed a sensor-assay potency score (higher = more potent) of -0.807.
In the case of TCAACATCCACCTTAACTCGGC, the sensor-assay potency score (higher = more potent) is reported as 0.0488.
